Measured values: ChEMBL document CHEMBL3988442, “University of Dundee, Small-Polar-MMV Screening Library” (2021)
Hit rate of the full screen: of about 48,000 compounds, about 13,000 (27%) showed an effect of 50% or more. The list shows a part of the results.

These molecules were tested on Wolbachia pipientis (assay: Anti-Wolbachia Cell-Based Screen). Details: 5 µM.
Type: functional
Design: scale not given: in the data most compounds retested in dose-response had high values
Cc1cc(NC(=O)NCc2ccccc2OC(F)F)n(C)n1 was tested, and the “Percent Effect” value was 8.208%. With CC1CN(c2ncnc3cccc(F)c23)CCO1 (configuration not stated) the “Percent Effect” value was -3.165%. CN1CCN(Cc2cccc(NCc3cc[nH]n3)c2)CC1 was tested, and the “Percent Effect” value was -14.54%. In the case of CC1CCc2nc(O)c(C(=O)NCc3ccccn3)cc2C1 (configuration not stated), the “Percent Effect” value is reported as 0.7211%. For Cc1cccc2c1nc(CCO)n2-c1ccc(C(=O)N2CCOCC2)o1, the “Percent Effect” value was -4.594%. In the case of Nc1nc2c(c(NC(=O)Nc3ccccc3)n1)CCCC2, the “Percent Effect” value is reported as -9.493%. CC(c1nccs1)N(C)C(=O)c1cc(CN(C)Cc2ccccc2)on1 (configuration not stated) was tested, and the “Percent Effect” value was -3.289%. For CCOC(=O)C1CCN(C(=O)Cn2ccc3cc(Br)ccc32)CC1, the “Percent Effect” value was 16.73%. O=C(O)c1ccc(F)c(S(=O)(=O)Nc2c(F)cccc2-n2cccn2)c1 was tested, and the “Percent Effect” value was -5.743%. In the case of O=C(NC1CCCc2c1[nH]c1ccc(F)cc21)c1n[nH]c2c1CCC2 (configuration not stated), the “Percent Effect” value is reported as 132.4%. Cc1ccc(N2CCC(C(O)Cc3ccccc3)CC2)nn1 (configuration not stated) was tested, and the “Percent Effect” value was -17.42%. In the case of CC(Cn1cccn1)NC(=O)NCc1cccnc1OC1CCCC1 (configuration not stated), the “Percent Effect” value is reported as 11.91%. Cc1cc(CN(C)CCN(C)c2ccccc2)no1 was tested, and the “Percent Effect” value was 9.198%. N#Cc1ccc(N2CCN(c3cnccn3)CC2)cc1C(F)(F)F was tested, and the “Percent Effect” value was -11.21%. O=C(NCc1cccnc1)C1=NOC2(CCN(C3CCOCC3)C2)C1 (configuration not stated) was tested, and the “Percent Effect” value was -2.233%. Cc1cc(Cl)ccc1NCc1cnn(C2CCS(=O)(=O)C2)c1 (configuration not stated) was tested, and the “Percent Effect” value was 23.97%. With CC(C)OC(=O)N1CCC(Nc2ncc(Br)cn2)CC1 the “Percent Effect” value was -1.588%. CC(C)c1nc(CNc2ccc(CCO)cc2)cs1 was tested, and the “Percent Effect” value was -6.765%. In the case of CCN(C)c1ncnc2c1CCN(C(=O)N1CCOCC1)CC2, the “Percent Effect” value is reported as -3.195%. In the case of Cn1cc(C(=O)N[C@@H]2CN(Cc3ccc(F)cc3)[C@@H]3CCCO[C@@H]32)cn1.O=C(O)C(F)(F)F, the “Percent Effect” value is reported as -4.433%. In the case of Cc1ncsc1C(=O)N1CCN(CCC(C)C)CC1, the “Percent Effect” value is reported as 114%. Cc1cccc(-c2nccnc2C2CCN(C)CC2)c1C was tested, and the “Percent Effect” value was 64.83%. N#Cc1ccc(CN(CC(N)=O)C2CCCC2)c(Br)c1 was tested, and the “Percent Effect” value was -1.736%. For Cn1cc(CNC2CCc3c(ccc(=O)n3C)C2)cn1 (configuration not stated), the “Percent Effect” value was 106.3%. In the case of O=C(C1CCC1)N1CCCC(c2ccnc(Nc3cnccn3)n2)C1 (configuration not stated), the “Percent Effect” value is reported as 48.97%. CC(C)n1ccc(=O)nc1SC1CCN(c2ccccc2F)C1=O (configuration not stated) was tested, and the “Percent Effect” value was -4.763%. Cc1cnc(C(=O)N2C[C@H]3CC[C@@H]2CN(S(=O)(=O)N(C)C)C3)cn1 was tested, and the “Percent Effect” value was -4.38%. For O=C(C1CC1)N1CCCN(c2ncnc3c2CCNCC3)CC1, the “Percent Effect” value was -5.367%. With O=C(CCOc1ccccc1F)N1CCCC1Cn1cccn1 (configuration not stated) the “Percent Effect” value was 123.4%. Cc1cnc(C(=O)NCc2ccc3c(c2)CCCN3C)cn1 was tested, and the “Percent Effect” value was 101.2%. For O=C(c1cc2c(s1)CCC2)N1CCC(c2cnccn2)CC1, the “Percent Effect” value was 151.2%. For Cc1ccc(S(=O)(=O)NCCNC(=O)c2cncnc2C)cc1, the “Percent Effect” value was 2.217%. With O=C1CC(c2ccsc2)c2snc(C(=O)O)c2N1 (configuration not stated) the “Percent Effect” value was -3.117%. In the case of CC(C)(C)NC(=O)NCc1cnn2ccccc12, the “Percent Effect” value is reported as -7.455%. For CCn1cc2c(n1)CN(S(=O)(=O)c1cn(C)cn1)CC2COC.O=C(O)C(F)(F)F (configuration not stated), the “Percent Effect” value was -7.552%. With Cc1nccn1C1CCCN(C(=O)c2cccc(-n3cccc3)c2)C1 (configuration not stated) the “Percent Effect” value was 98.3%. With NC(=O)NC(=O)CCSCc1coc(-c2cccc(Cl)c2)n1 the “Percent Effect” value was 85.07%. For O=C(NCC1(c2ccc(F)cc2)CCC1)N1CCC2(CCOCC2)C1, the “Percent Effect” value was -1.308%. COc1cc(N2CCc3ncnc(-c4ccoc4)c3CC2)ncn1 was tested, and the “Percent Effect” value was -1.629%. With Cn1cc(CN2CCCC3(CCN(C(=O)c4ccccn4)C3)C2)cn1.O=C(O)C(F)(F)F.O=C(O)C(F)(F)F.O=C(O)C(F)(F)F (configuration not stated) the “Percent Effect” value was 5.668%. With COCC(=O)N1CCCC1c1nccnc1Nc1nc(C)cs1 (configuration not stated) the “Percent Effect” value was 111.3%. Cc1ccc(CNC2CCN(CCc3ccncc3)CC2)s1 was tested, and the “Percent Effect” value was -7.206%. For COc1ncccc1C(=O)NC1(c2cccc(F)c2)CCOCC1, the “Percent Effect” value was 0.9313%. With O=C(Cn1ccc2ccccc21)N1CCC(Oc2ncccc2Br)CC1 the “Percent Effect” value was 10.7%. For COc1cccc(-c2nc(CNCc3cccnc3)cs2)c1, the “Percent Effect” value was 6.915%. COCCN(C(=O)c1cc(C)no1)c1ccc(C#N)cc1 was tested, and the “Percent Effect” value was -3.36%. With CN1CC2(CCN(C(=O)c3ccc4c(=O)n(C)cnc4c3)CC2)CC1=O the “Percent Effect” value was -1.826%. For CC(C)(C)c1ncc(C(=O)NCCS(N)(=O)=O)s1, the “Percent Effect” value was -2.112%. With Cc1nonc1CN(C)Cc1c[nH]nc1-c1ccc(F)cc1F the “Percent Effect” value was 1.804%. With CCCS(=O)(=O)N1CCc2nc(N3CCOCC3)nc(N(C)C)c2C1 the “Percent Effect” value was 5.75%. For COc1ccc(C)c(NC(=O)NCc2cccc(N(C)C)n2)c1, the “Percent Effect” value was -15.2%. For CC(C)n1cc2cc(NC(=O)CCS(C)(=O)=O)ccc2n1, the “Percent Effect” value was -1.641%. With CN1CCN2CCN(Cc3cnc(NCc4ccccc4)nc3)CC2C1 (configuration not stated) the “Percent Effect” value was 2.574%. With CSCCC(=O)N(C/C=C/c1ccccc1)CCO the “Percent Effect” value was -21.61%. CCC1CCCCN1Cc1ncc(C(C)(C)C)o1 (configuration not stated) was tested, and the “Percent Effect” value was 88.88%. In the case of Cc1nc(C)n(CC2CN(CC(=O)NC3CCCC3)CCO2)n1 (configuration not stated), the “Percent Effect” value is reported as 112.4%. In the case of CN(C)C(CNC(=O)c1nc(N2CCOCC2)ncc1Cl)c1cccs1 (configuration not stated), the “Percent Effect” value is reported as 4.739%. For COc1cccc(CCC(=O)N2CCN(Cc3noc(C)n3)CC2)c1, the “Percent Effect” value was -5.031%. In the case of Clc1ccc2cccnc2c1CN1CCn2c(nnc2C2CC2)C1, the “Percent Effect” value is reported as -29.6%. In the case of CC(C)(NCC(=O)NCCC#N)c1ccc2c(c1)OCCO2, the “Percent Effect” value is reported as 4.777%. With O=C(Nc1cc(C2CCOCC2)[nH]n1)c1cscn1 the “Percent Effect” value was -9.479%. For CC(C)CC(=O)N1CC[C@H]2N(C)CC[C@@]2(C(=O)Nc2cccnc2)CC1.O=C(O)C(F)(F)F.O=C(O)C(F)(F)F, the “Percent Effect” value was 92.3%. With CCn1c(CN2CCCC(Cn3cncn3)C2)nc2c(F)cccc21 (configuration not stated) the “Percent Effect” value was -3.133%. With CCn1cc(CN2CCCN(C(=O)CCc3nccs3)CC2)cn1 the “Percent Effect” value was 73.27%. In the case of CCc1nnc(CN(CC)C(=O)C(C)n2ccnc2C(C)C)o1 (configuration not stated), the “Percent Effect” value is reported as 83.87%. In the case of CCCN1CCCN(C(=O)c2ccc(Oc3cccnc3)cc2)CC1, the “Percent Effect” value is reported as 1.766%. In the case of CCN(Cc1noc(C2CCC2)n1)C(=O)c1cnc2ccccc2c1, the “Percent Effect” value is reported as 94.43%. With CC(=O)N1CCN(C(=O)CCc2cc(Br)cs2)CC1 the “Percent Effect” value was -5.733%. CCN(CC)c1ncccc1CNCc1ccc(Cl)s1 was tested, and the “Percent Effect” value was 99.51%. With COc1cccc(OCCCc2cc(C#N)ccn2)c1 the “Percent Effect” value was -11.05%. In the case of Cn1nc(CN2CCCCC2)c2c1CN(C(=O)Nc1cccc(F)c1)C2, the “Percent Effect” value is reported as -11.17%. Cl.OC1(Cn2ccc3ncccc32)CCN(Cc2ccccn2)CC1 was tested, and the “Percent Effect” value was -13.22%. With O=C(O)C(F)(F)F.O=C(O)c1c(-c2ccoc2)ncc2c1CCN(C1CCOC1)C2 (configuration not stated) the “Percent Effect” value was -27.15%. CC(C)(C)C(=O)NCCC(=O)NS(=O)(=O)c1ccc2c(c1)OCCO2 was tested, and the “Percent Effect” value was -7.979%. In the case of CCCn1nc(-c2nc(Cc3ccc(OC)cc3)no2)ccc1=O, the “Percent Effect” value is reported as -20.77%. CN(C)C[C@H]1C[C@@H]2CN(C(=O)c3ccno3)C[C@@H]2O1.O=C(O)C(F)(F)F was tested, and the “Percent Effect” value was -9.995%. O=C1CSc2ccccc2N1Cc1noc(C2CCCO2)n1 (configuration not stated) was tested, and the “Percent Effect” value was 108.8%. In the case of O=C(NCc1ccccn1)c1cncc(C2CCCN2)n1 (configuration not stated), the “Percent Effect” value is reported as 138.1%. With CC(NC(=O)Cn1cccn1)c1cccnc1 (configuration not stated) the “Percent Effect” value was -3.155%. O=C(CCn1cncn1)Nc1ccc(F)cc1OCC1CC1 was tested, and the “Percent Effect” value was -2.529%. For COC(=O)Nc1ccc(CNc2cncc(-n3cccn3)n2)cc1, the “Percent Effect” value was 97.69%. With CC1(C)CN=C(N2CCN(CC3CCCO3)CC2)S1 (configuration not stated) the “Percent Effect” value was 67.12%. In the case of O=C(O)C(F)(F)F.O=C(O)C(F)(F)F.c1cncc(C2COC3(CCN(Cc4cccs4)CC3)C2)c1 (configuration not stated), the “Percent Effect” value is reported as 94.58%. For O=C(NCc1ccc(Br)c(F)c1)Nc1cn[nH]c1, the “Percent Effect” value was 110.2%. In the case of CN1CCC(c2cccc(-c3cccc(C(=O)O)c3)n2)CC1, the “Percent Effect” value is reported as 172.2%. In the case of CC(c1ccc(C(=O)NCCc2nc(N)cc(O)n2)o1)N1CCCCC1 (configuration not stated), the “Percent Effect” value is reported as 6.141%. With Cc1ccc(CN2CCC3(CC2)COCCN3S(C)(=O)=O)o1.O=C(O)C(F)(F)F the “Percent Effect” value was 105%. COc1cccc(CN2CCC3(CC2)CCN(c2ncc(F)cn2)C3)c1.O=C(O)C(F)(F)F was tested, and the “Percent Effect” value was 3.548%. With COCCOC1CCN(C(C(=O)O)c2ccc(OC)c(F)c2)CC1 (configuration not stated) the “Percent Effect” value was 107.6%. COc1cc(OC)nc(N2CCC3(CC2)OCCCC3O)n1 (configuration not stated) was tested, and the “Percent Effect” value was -8.22%. For CCCN1CCC(NC(=O)NCCc2nc(CC)c(C)s2)CC1, the “Percent Effect” value was 16.1%. For CN(Cc1ccc(C#N)cc1)Cn1nccc1-c1cccnc1, the “Percent Effect” value was 11.16%. For CCn1c(NCc2ccco2)nc2c(C)nn(C)c2c1=O, the “Percent Effect” value was 25.01%. O=C(NCc1nnc2n1CCC2)N(Cc1ccc(F)cc1)C1CC1 was tested, and the “Percent Effect” value was -6.428%. In the case of CS(=O)(=O)N[C@@H]1CCN(Cc2cccs2)[C@H]1Cc1cccnc1, the “Percent Effect” value is reported as -19.82%. In the case of COCCN1CCC(CN(Cc2ccncc2)C2CCCCC2)CC1, the “Percent Effect” value is reported as -7.976%. In the case of COCCN1C(=O)CCC12CCCN(Cc1nccs1)CC2.O=C(O)C(F)(F)F (configuration not stated), the “Percent Effect” value is reported as 12.79%. For O=C(NCc1nnc2n1CCCCC2)N1CCc2ccccc2C1, the “Percent Effect” value was 97.78%. In the case of O=C1NCCCCC1Sc1nnc(-c2cccnc2)n1C1CC1 (configuration not stated), the “Percent Effect” value is reported as -7.436%. COc1ccc(-n2nc(C3CC3)nc2CCn2cnnn2)cc1 was tested, and the “Percent Effect” value was -7.711%. In the case of COC(=O)Cc1cccc(NC(=O)Cc2cc(C)[nH]n2)c1, the “Percent Effect” value is reported as 1.53%. For CC(C)Cc1noc(CNc2cccc(-c3nnnn3C)c2)n1, the “Percent Effect” value was 3.895%.
